Where “and” joins values, the source holds several entries; their conditions need not be identical. Equal values may be shown once. Values without a mark were called inactive. Inconclusive results are not listed. Calls of active or inactive are those of the source. Unless noted, calls follow the shape of the dose curve; as a rule, active = well fitted curve in either direction with a large enough effect (not every such curve was filed as active); inconclusive = small, poorly fitted or top-dose-only effect, or another doubt; inactive = flat fitted curve, though single readings scatter.
Experiments:
[1] = AP1 Signaling Pathway (AID 357); details: ME-180 AP-1-bla reporter, EGF-induced, beta-lactamase ratio, 5 h;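 also: ME-180 reporter cells stimulated with EGF at its EC50 level; % is scaled to controls: 0 for no effect and ±100 for the full control effect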
Outline: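 First, ME-180 AP-1-bla cells were cultured overnight at 37 °C in low-serum Opti-MEM. Next, titrated compounds with EC50 EGF were incubated 5 hours. Finally, CCF4 was added for 2.5 hours and the 460/530 nm ratio recorded.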

[2] = molecular target: Cytochrome P450 1A2 (Homo sapiens) (UniProt P05177); test: p450-cyp1a2 (AID 410; calls by dose curve; also: potency is read from the fitted curve at half-maximal effect;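 as to activity change, negative = inhibition: -100% = full effect of reference inhibitor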)
Outline: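 Luminescent demethylation readout: Luciferin-ME (100uM, equal to Km) turned over by 20nM CYP1A2 for 60 min at room temperature after NADPH regeneration addition, following 10 min compound preincubation. Normalization used 57 uM furafylline as full inhibition.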

[3] = NFAT Signaling Pathway (AID 444); details: Jurkat NFAT-bla M1, carbachol, beta-lactamase ratio, 5 h;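 also: carbachol stimulus at about its EC50 of 1 µM final; % is scaled to controls: 0 for no effect and ±100 for the full control effect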
Outline: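 Read-out: CCF4 FRET ratio (460 nm/530 nm) after 1 h RT dye loading, used for %activity and AC50 from titration series. Cells: Jurkat NFAT-β-lactamase/M1 line, treated with compound plus 1 uM carbachol for 5 h, 37 °C.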

[4] = molecular target: Glucocorticoid receptor (Homo sapiens) (UniProt P04150); test: GR-GFP Redistribution (AID 450;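 active = compounds whose dose series gives a full or clear partial fitted curve of increased nuclear translocation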; also: potency is read from the fitted curve at half-maximal effect); details: U2OS GR-GFP nuclear translocation, laser cytometry, 2 h
[5] = molecular target: Glucocorticoid receptor (Homo sapiens) (UniProt P04150); test: GR-EFC Redistribution (AID 451; calls by dose curve; also: potency is read from the fitted curve at half-maximal effect); details: CHO-K1 GR-EFC translocation, beta-gal luminescence, 2 h
Outline: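 Translocation of GR-ED fusion to nuclear EA restores b-gal, read by luminescence after 1 h room-temperature detection. Engineered CHO-K1 biosensor cells, 1,000/well, exposed 2 h at 37 C to titrations up to 46 uM final.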

[6] = Stat Signaling Pathway (AID 446); details: ME-180 (cervical carcinoma) SIE beta-lactamase reporter, IL-6 stimulated, 5 h; at 38 µM (top of the series) unless noted;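 also: ME-180 cervical cancer cells given 40 pM IL-6 alongside compound; SIE-controlled beta-lactamase reporter measured as 460/530 nm FRET emission ratio; % is scaled to controls: 0 for no effect and ±100 for the full control effect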
Outline: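 Normalization used AC90 stimulation (300 pM IL-6) and AC90 inhibition (125 nM pan-JAK inhibitor at 40 pM IL-6). The underlying signal is SIE-driven beta-lactamase in ME-180 cells after 5 h IL-6 exposure with compound.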

[7] = molecular target: Mitogen-activated protein kinase 10 (Mus musculus) (UniProt Q61831); test: JNK3 AlphaScreen Assay (AID 530);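 also: kinase came from lysate of stimulated human HepG2 cells; signal reports phosphorylation of biotinylated GST-cJun 1-79 at Ser73 with 10 µM ATP; % is scaled to controls: 0 for no effect and ±100 for the full control effect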
Outline: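 qHTS titrations with 15 min compound pre-incubation before adding ATP (10 uM final). Read-out: AlphaScreen of Ser73-phosphorylated biotin-GST-cJun using HepG2 lysate JNK3 activated by IL-1β and TNFα.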

[8] = molecular target: Lysosomal acid glucosylceramidase (Homo sapiens) (UniProt P04062); test: Glucocerebrosidase-p2 (AID 348; in the data active = potency below about 10 µM; also: potency is read from the fitted curve at half-maximal effect); details: purified GBA, blue fluorogenic substrate, 40 min
Outline: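 Normal human glucocerebrosidase (0.2 nM) with blue fluorogenic substrate (80 uM final) in citrate/phosphate pH 5.9 with 10mM sodium taurocholate, 0.01% tween-20; 40 min RT, NaOH/glycine stop; fluorescence Ex 365/Em 440; AC50 from a titration from 0.6 nM upwards.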

[9] = at 38 µM (top of the series) unless noted

Chain of Glucocorticoid receptor (Homo sapiens) (P04150 whole entry, looked up, the tested form may be a part): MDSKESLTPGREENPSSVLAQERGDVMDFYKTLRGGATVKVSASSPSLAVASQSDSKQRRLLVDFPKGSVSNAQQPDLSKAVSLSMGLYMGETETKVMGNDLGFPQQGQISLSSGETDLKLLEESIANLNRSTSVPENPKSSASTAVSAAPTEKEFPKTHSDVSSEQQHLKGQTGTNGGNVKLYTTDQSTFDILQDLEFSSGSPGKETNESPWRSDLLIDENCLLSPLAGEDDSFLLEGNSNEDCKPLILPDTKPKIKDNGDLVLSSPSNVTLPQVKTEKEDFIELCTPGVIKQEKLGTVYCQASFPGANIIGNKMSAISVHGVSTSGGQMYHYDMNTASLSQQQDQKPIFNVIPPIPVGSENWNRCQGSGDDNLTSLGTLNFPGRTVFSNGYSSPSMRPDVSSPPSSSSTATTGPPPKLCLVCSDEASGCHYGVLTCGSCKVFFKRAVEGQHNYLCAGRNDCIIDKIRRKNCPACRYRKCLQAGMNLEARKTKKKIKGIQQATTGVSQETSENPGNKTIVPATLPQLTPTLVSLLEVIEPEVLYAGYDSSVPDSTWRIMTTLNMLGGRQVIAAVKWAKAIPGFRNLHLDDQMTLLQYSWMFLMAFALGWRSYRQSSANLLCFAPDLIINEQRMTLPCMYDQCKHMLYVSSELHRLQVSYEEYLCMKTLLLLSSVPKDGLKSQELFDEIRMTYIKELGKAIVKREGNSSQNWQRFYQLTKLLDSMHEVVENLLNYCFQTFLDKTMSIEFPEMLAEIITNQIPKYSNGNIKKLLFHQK
Chain of Cytochrome P450 1A2 (Homo sapiens) (P05177 whole entry, looked up): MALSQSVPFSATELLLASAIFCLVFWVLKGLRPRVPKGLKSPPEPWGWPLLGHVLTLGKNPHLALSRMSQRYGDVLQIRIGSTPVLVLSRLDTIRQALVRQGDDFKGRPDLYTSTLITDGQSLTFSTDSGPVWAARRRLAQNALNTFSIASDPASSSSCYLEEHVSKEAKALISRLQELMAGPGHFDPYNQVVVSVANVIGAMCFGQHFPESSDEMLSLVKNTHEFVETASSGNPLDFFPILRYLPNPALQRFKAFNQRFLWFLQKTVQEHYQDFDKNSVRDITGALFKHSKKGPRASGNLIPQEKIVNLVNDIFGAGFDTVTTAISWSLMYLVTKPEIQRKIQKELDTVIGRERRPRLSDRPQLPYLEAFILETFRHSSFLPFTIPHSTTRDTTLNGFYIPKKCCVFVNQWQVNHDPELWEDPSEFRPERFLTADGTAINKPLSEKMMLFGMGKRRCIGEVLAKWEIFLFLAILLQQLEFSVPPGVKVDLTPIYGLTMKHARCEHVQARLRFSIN
Chain of Lysosomal acid glucosylceramidase (Homo sapiens) (P04062 whole entry, looked up): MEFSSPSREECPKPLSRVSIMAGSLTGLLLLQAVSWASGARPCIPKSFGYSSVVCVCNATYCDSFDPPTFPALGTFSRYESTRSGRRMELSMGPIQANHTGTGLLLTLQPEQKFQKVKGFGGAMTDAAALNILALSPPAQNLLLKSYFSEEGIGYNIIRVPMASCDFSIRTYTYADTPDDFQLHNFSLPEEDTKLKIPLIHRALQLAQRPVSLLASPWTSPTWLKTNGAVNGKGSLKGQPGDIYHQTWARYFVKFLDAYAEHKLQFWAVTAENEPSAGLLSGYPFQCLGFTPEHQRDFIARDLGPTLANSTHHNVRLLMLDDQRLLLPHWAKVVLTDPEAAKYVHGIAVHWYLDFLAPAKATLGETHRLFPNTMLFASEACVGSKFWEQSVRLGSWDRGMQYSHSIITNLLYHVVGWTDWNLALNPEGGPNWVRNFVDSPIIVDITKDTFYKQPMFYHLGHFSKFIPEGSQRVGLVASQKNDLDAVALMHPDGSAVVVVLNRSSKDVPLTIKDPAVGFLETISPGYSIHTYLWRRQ

| Compound | activity change, negative = inhibition ([1]; at 17.2 µM (top of the series)) | activity change, negative = inhibition ([1]; at 38 µM (top of the series)) | Potency [2] | activity change, negative = inhibition ([3]; at 17.2 µM (top of the series)) | activity change, negative = inhibition ([3]; at 38 µM (top of the series)) | Potency [4] | Potency [5] | activity change, negative = inhibition [1, 9] | activity change, negative = inhibition [3, 9] | activity, negative = inhibition [6] | outcome [7] | Potency [8] | activity change, negative = inhibition [7] |
| --- | --- | --- | --- | --- | --- | --- | --- | --- | --- | --- | --- | --- | --- |
| CCCn1c(=O)c2[nH]c(C3CCCC3)nc2n(CCC)c1=O | -7.55% | -12.1% | 1.26 µM (active) and 251 nM (active) | 11.5% | -0.836% | > 46 µM and > 20.6 µM | > 46 µM | – | – | – | – | – | – |
| NC/C=C\C(=O)O | – | – | inactive | – | – | > 46 µM | > 46 µM | 2.58% and 1.13% | 4.38% and -3.77% | 22.6% and 7.43% | inactive | – | – |
| O=C(O)/C(=C/c1c(C(=O)O)[nH]c2cc(Cl)cc(Cl)c12)c1ccccc1 | – | – | 12.6 µM (active) | – | – | > 46 µM | > 46 µM | 1.71% | -3.51% | 10.5% | inactive | – | – |
| Cn1cc(C(=O)OCC2CCN(CCNS(C)(=O)=O)CC2)c2ccccc21 | – | – | 12.6 µM (active) and 15.8 µM (active) | – | – | > 46 µM | > 46 µM | -4.52% | -2.1% | -18.9% | inactive | – | – |
| Nc1nc2[nH]c(=O)cnc2c(=O)[nH]1 | – | – | inactive | – | – | > 46 µM | > 46 µM | 6.93% | -5.45% | 29.5% | inactive | – | – |
| O=c1[nH]c(=S)[nH]c(-c2ccccc2)c1Cc1c(O)ccc2ccccc12 | – | – | 1 µM (active) | – | – | > 46 µM | > 9.22 µM | -11.2% [at 7.69 µM] | 15.8% [at 7.69 µM] | – | – | > 11.4 µM | 0.827% [at 11.4 µM] |
| CCCc1c(OCCCOc2ccc(OCC(=O)O)cc2)ccc(C(C)=O)c1O | – | – | 31.6 µM (active) | – | – | > 46 µM | > 46 µM | -9.01% | -26.4% | 11.2% | – | – | – |
| NC(N)=NC(N)=Nc1cccc(Cl)c1 | – | – | inactive | – | – | > 46 µM | > 46 µM | -8.78% | 7.69% | 15.9% | inactive | – | – |
| CN[C@H](CC(=O)O)C(=O)O | – | – | inactive | – | – | > 46 µM | > 46 µM | -0.55% | 0.454% | 2.84% | inactive | – | – |

— PubChem BioAssay (NCATS)
